Compound activity deposited in PubChem BioAssay by National Center for Advancing Translational Sciences (NCATS).
D1 PAM – human D1 dopamine receptor positive modulation | P21728 | HEK293 TREx D1 cells, calcium flux, dopamine EC20 potentiation | potentiation, % at 10 µM | 360,000 compounds, 0.036% hits | AID 504651; in the data active = potentiation above about 30%; note: 0% is about no effect
DRD3 antagonist – blocks the human D3 dopamine receptor; D3R cells, DiscoveRx beta-arrestin luminescence, antagonist mode; active compounds read low; max response, negative = inhibition, %; 360,000 compounds, 2.5% hits; AID 652054; in the data active = max response below about -50%; note: % is set by controls: 0 for no effect and ±100 for the full control effect
Target sequence (P35462 whole entry, looked up): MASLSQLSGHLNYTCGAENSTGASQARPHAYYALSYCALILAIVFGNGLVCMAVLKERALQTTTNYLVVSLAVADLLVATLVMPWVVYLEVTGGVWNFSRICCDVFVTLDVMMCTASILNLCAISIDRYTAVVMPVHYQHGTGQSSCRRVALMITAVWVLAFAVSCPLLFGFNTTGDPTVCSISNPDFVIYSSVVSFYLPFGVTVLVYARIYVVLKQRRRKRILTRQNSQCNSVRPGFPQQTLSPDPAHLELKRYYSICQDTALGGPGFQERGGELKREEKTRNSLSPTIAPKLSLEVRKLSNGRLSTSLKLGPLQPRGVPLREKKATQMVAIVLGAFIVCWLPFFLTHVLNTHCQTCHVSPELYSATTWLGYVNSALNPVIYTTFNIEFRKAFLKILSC
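Cells expressing the human receptor were seeded at 1500 cells/well, incubated overnight at 37 degrees C in 5% CO2, then exposed to library compounds with dopamine controls for 90 minutes at 37 degrees C before luminescent detection.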
D1 ag – activates the human D1 dopamine receptor; activation, % at 2 µM; AID 504660; 360,000 compounds, 1% hits; P21728; HEK293 T-REx D1 cells, calcium flux, agonist mode; in the data active = activation above about 30%; note: 0% is about no effect
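Agonism was scored from calcium flux recorded over 180 s (1 read/s) after pintool compound addition, following a 10-cycle baseline. Cells were inducible force-coupled HEK293 TREx D1, plated overnight at 30 C and loaded with no-wash calcium dye.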
DRD3 agonist – activates the human D3 dopamine receptor | max activation, % | D3R DiscoveRx beta-arrestin cells, luminescence, 90 min | 410,000 compounds, 0.58% hits | AID 652048; in the data active = max activation above about 30%; note: 0% is about no effect
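Agonist-mode cell screen: cells plated at 1500/well and incubated overnight at 37 °C, then exposed to library compounds for 90 min at 37 °C. Detection reagent was added for 30–60 min at room temperature, and luminescence was read.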
D1 antag – blocks dopamine activation of the human D1 receptor; P21728; HEK293 TREx D1 cells, calcium flux, dopamine EC80; active compounds read low; activity change, negative = inhibition, % at 10 µM; 360,000 compounds, 3.2% hits; AID 504652; in the data active = activity change below about -30%; note: % is set by controls: 0 for no effect and ±100 for the full control effect
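HEK293 T-REx cells expressing inducible, force-coupled D1 receptor; no-wash Ca dye, 30–90 min RT. Cmpd → 180 s read at 1 Hz → EC80 DA → 180 s read.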
An asterisk follows results filed as active; / = no result shown; ! = not active in a repeat. Shown are actives, neighbours in structure and some others; about 6% of the full set was active somewhere.

SMILES	D1 PAM	DRD3 antagonist	D1 ag	DRD3 agonist	D1 antag
Cc1ccc(CSc2nc3c(c(=O)[nH]2)C(c2ccncc2)C2=C(CCCC2=O)N3)cc1 (centres undefined)	-4	0	-3	-7	-48*
COc1cc([N+](=O)[O-])c(N2CCOCC2)c([N+](=O)[O-])c1OC	-9	-3	9	0	-34*
Cc1ccc(Cl)cc1NS(=O)(=O)c1ccc2oc(=O)c3ncn(C)c3c2c1	0	/	-2	-19	7
CN1N=C(C(=O)Nc2ccc3c(c2)CCC3)CCC1=O	-3	14	1	-4	-32*
CCN(CC)CCNC(=O)c1ccc2c(=O)n3nc(Nc4cccc(Cl)c4C)sc3nc2c1	-3	/	2	2	-56*
CCCCN1C(=O)C(CC(=O)NCCCCc2ccccc2)CC(C(=O)N2CCCCCC2)=C1C (centres undefined)	/	-52*	/	-11	/
COc1ccccc1NC(=O)C1=C(C)Nc2nnnn2C1c1ccc(C(F)(F)F)cc1 (centres undefined)	-3	/	1	-9	-6
Oc1ccc(C=Nc2ccc3ncccc3c2)c(O)c1	1	/	3	/	-3
CCS(=O)(=O)N1CCc2cc(C(=O)Nc3cccc(C)c3C)ccc21	-1	/	5	-6	6
CC(=O)c1[nH]c(C)c(C(=O)NCc2ccc(Cl)cc2)c1C	-1	/	39*	6	2
Cc1ccc(-n2c(=O)c3c(c4cc(C)ccc4n3C)n(CC(=O)Nc3ccc(F)cc3)c2=O)cc1	-1	/	1	-9	4
COc1ccc2c(c1)CC(C(=O)NCCN1CCN(c3ccccc3F)CC1)CO2 (centres undefined)	-5	/	1	2	-40*
CCCC(=O)OCCNc1cc(Sc2nccn2C)c2nonc2c1[N+](=O)[O-]	-9	-92*	3	-34	-32*
Cc1ccc(N=Cc2c(O)c3ccccc3n(C)c2=O)cc1	2	11	-1	7	5
CN(C)c1ccc(NC(=O)c2ccc3nsnc3c2)cc1	-7	-9	1	-4	6
O=C(Nc1ccc(Br)cc1)c1cc(S(=O)(=O)N2CCc3ccccc32)ccc1F	-3	/	7	-4	-50*
O=C(COC(=O)CCS(=O)(=O)c1ccccc1)Nc1cc(S(=O)(=O)N2CCCCC2)ccc1Cl	-4	-15	6	-6	-13
Cc1cccc(C(=O)Nc2ccc3c(c2)C(=O)NC3=O)c1	-7	22	1	0	-4
O=C(Nc1ccccc1)N1CCN(c2nc(-c3ccccc3)ns2)CC1	-7	11	14	36*	-8
Cc1ccc(N(Cc2cccs2)C(=O)c2ccc(Br)o2)cc1	-2	/	8	-17	-19
C=CCN(CC=C)C(=O)C1c2ccccc2Oc2ccccc21	/	-2	/	-6	/
O=C(O)c1cccc2c3c([nH]c12)CCCC3	2	5	-3	5	-30*
O=C(Nc1ccc(C(F)(F)F)cc1)C1CCN(c2cnccn2)CC1	-4	-6	5	-2	-56*!
C/C(=N\NC(=S)NCc1ccccc1)c1ccc2c(c1)OCCO2	-6	-4	9	0	-31*
COc1ccc2cc(CN(CCCN3CCOCC3)Cc3nnnn3C3CCCCC3)c(=O)[nH]c2c1	-3	-50*	2	-35	-7
SMILES	D1 PAM	DRD3 antagonist	D1 ag	DRD3 agonist	D1 antag
COc1ccc(-c2cnnn2-c2ccc(NC(=O)c3c(F)cccc3F)cc2)cc1	-3	/	12	-1	-17
O=C(CCCOc1ccc(Cl)cc1Cl)N1CCN(c2ccccn2)CC1	11	12	3	4	6
O=c1nc(/C=C/c2cccn2-c2ccc([N+](=O)[O-])cc2)cc(C(F)(F)F)[nH]1	-5	2	3	19	18
O=C(CCCc1nc2ccccc2s1)NCc1ccccc1F	6	-7	2	-1	-42*
CCOC(=O)c1c(S(=O)(=O)N2CCCC(C(=O)Nc3cccc(C#N)c3)C2)c(C)n(C)c1C (centres undefined)	1	/	-1	-12	11
COc1ccccc1Cn1c(=S)[nH]c2cc(C(=O)NCc3cccnc3)ccc2c1=O	-3	-9	5	-13	-31*
Cc1nc(-c2ccc(Cl)cc2)sc1CCNC(=O)c1ccco1	0	/	1	-24	2
CCN1CCN(c2nc(Nc3cccc(C)c3)nc(N)c2[N+](=O)[O-])CC1	-5	-65*	1	-46	-3
CCOC(=O)Nc1nnc(/C=C/c2ccc(OC)cc2)s1	-8	-56*	2	-13	8
COc1ccc(C[C@H]2CN3C(=NC[C@@H]3Cc3ccccc3)N2CCNC(=O)c2ccc(C)c(Br)c2)cc1	-4	-100*	24	-51	23
Cc1ccc(C(c2nnnn2C(C)(C)C)N2CCC(C)CC2)cc1 (centres undefined)	-3	-52*	1	-3	4
Cc1ccc(C(=O)Nc2c(C(=O)NCc3ccc(Cl)cc3)sc3nc(C)cc(C)c23)cc1	-4	/	0	-5	14
O=C(OCCN1CCCCC1)c1ccccc1Br	-4	-22	10	-22	-2
Cc1nc2ccc([N+](=O)[O-])cc2c(=O)n1Cc1ccccc1Br	-9	2	5	8	-43*
CCOc1ccccc1CNC(=O)C1CCN(c2nc3ccccc3nc2C(F)(F)F)CC1	-1	/	1	-5	-14
Cc1cc(C)cc(Nc2cc(C(=O)NC3CCC(C)CC3)c3ccccc3n2)c1 (centres undefined)	-2	/	2	-7	8
O=C(/C(=N\Nc1ccc([N+](=O)[O-])cc1)Sc1nnnn1-c1ccccc1)c1ccccc1	1	-82*	8	-13	-12
O=c1[nH]c(CSc2nnc(NCCCN3CCOCC3)s2)nc2cc(Cl)ccc12	-1	-63*	0	-2	8
O/N=C/c1ccc(OCc2ccccc2)c(Br)c1	1	-23	2	-2	-33*
O=C(Nc1ccon1)c1cc(-c2ccccc2)nc2ccccc12	-7	1	0	7	-32*
COc1ccc(OCCNC(=O)Nc2cc(F)c(F)cc2Cl)cc1	-7	-13	4	-4	-18
O=S(=O)(c1ccc(OCC(O)CN2CCN(c3ccccc3)CC2)cc1)N1CCOCC1 (centres undefined)	2	0	8	43*	-3
COc1ccccc1/C=C/C(=O)c1ccccc1	-6	13	1	0	3
O=C(CCCc1ccccc1)NCCCN1CCOCC1	-2	5	0	-5	0
c1ccc(-c2nc(N3CCOCC3)c3ccccc3n2)nc1	-6	-6	1	7	-34*
O=C(Nc1cccc(O)c1)c1ccc(S(=O)(=O)N2CCCCCC2)cc1	0	-13	0	-2	-8
COC(=O)c1ccccc1NC(=O)c1nc(S(=O)(=O)Cc2cccc(C)c2)ncc1Cl	-2	/	1	8	-14
CC(=O)c1cccc(NC(=O)c2nc(-c3ccccc3)n(-c3ccccc3C)n2)c1	-1	/	20	-10	-3
COc1ccc(CNC(=O)CCc2c(C)c3cc4c(C)c(C)oc4cc3oc2=O)cc1OC	3	/	-1	-14	-4
